Bioassay records deposited in PubChem BioAssay by National Center for Advancing Translational Sciences (NCATS).
Tau fluor cs: Counterscreen qHTS for Inhibitors of Tau Fibril Formation, Fluorescence Polarization; AID 1463, 2008; Potency, µM (highest dose often 57.7 µM); tau K18 P301L Alexa594 fluorescence, heparin fibrillization; 0.93% of 280,000 active; also: nearly all actives have a fitted effect of over 55% in size
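Human tau K18 P301L (15 uM unlabeled, 0.24 uM Alexa 594-labeled) in 100 mM sodium acetate pH 7 with 20 uM heparin, 6 hr at 37 C. ThT 30 uM added, 1 hr ambient; Alexa 594 FP and total fluorescence read at 555/632 nm.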
USP1-UAF1 inh: Inhibitors of USP1/UAF1: Primary Screen | Potency, µM (series often up to 57.1 µM), hits mostly inhibitors | recombinant USP1/UAF1, Ub-Rhodamine cleavage fluorescence | Ubiquitin carboxyl-terminal hydrolase 1 (Homo sapiens), O94782 | AID 743255, 2014 | 0.23% of 390,000 active; also: nearly all actives have a fitted effect of over 60% in size
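USP1/UAF1 complex at 1 nM was preincubated with compound for 15 min at room temperature, then Ub-Rho substrate (150nM final) was added. Fluorescence (480/540 nm) was read kinetically, 6 reads every 60 seconds.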
FBPA coupling cs: qHTS Assay for Inhibitors of Fructose-1,6-bisphosphate Aldolase from Giardia Lamblia: Coupling assay counterscreen. 0.67% of 290,000 active. activity change, negative = inhibition, % at 58.2 µM, hits read low. coupling enzyme system counterscreen, AmpLite Red fluorescence; in the data active = activity change below about -30%
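Final compound at 57.5 uM, incubated 10 min at RT with coupling enzyme reagent (glyceraldehyde-3-phosphate), then 20 min with substrate and AmpLite Red detection. Fluorescence read at 525/598 nm; tests interference with the coupling assay, not aldolase inhibition.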
Tau FP inhib: qHTS for Inhibitors of Tau Fibril Formation, Fluorescence Polarization | Potency, µM (highest dose often 57.7 µM), hits mostly inhibitors | Microtubule-associated protein tau (Homo sapiens), P10636 | 0.39% of 280,000 active | AID 1468, 2008 | K18 P301L tau heparin fibrillization, Alexa594 FP, 6 h; also: nearly all actives have a fitted effect of over 55% in size
Target sequence (P10636 561-689 P618L limits assumed): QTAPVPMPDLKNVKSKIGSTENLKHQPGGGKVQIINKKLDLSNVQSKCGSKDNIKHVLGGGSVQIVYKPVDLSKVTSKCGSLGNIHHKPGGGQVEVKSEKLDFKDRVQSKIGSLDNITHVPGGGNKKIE
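K18 P301L tau (15 uM unlabeled/0.24 uM Alexa 594-labeled, final) + compound + heparin 20 uM final; 100 mM NaOAc pH 7; 6 hr 37 C; ThT 30 uM final added, 1 hr RT; FP ex 555/em 632 nm.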
Tau fibril ThT: qHTS for Inhibitors of Tau Fibril Formation, Thioflavin T Binding; Microtubule-associated protein tau (Homo sapiens), P10636; recombinant tau K18 P301L (four-repeat tau fragment), heparin-induced fibrillization, ThT fluorescence; Potency, µM (top dose mostly 57.4 µM), most hits filed as inhibitors; 2.1% of 270,000 active; AID 1460, 2008; also: nearly all actives have a fitted effect of over 55% in size
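Aggregation was driven by heparin (20 uM final) acting on recombinant tau […] bearing P301L in 100 mM sodium acetate pH 7; fibrils were detected with Thioflavin T.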
Each line names hits and unclear results; the compound was inactive in the other large screens; [ ] = dose if it differs, or a comment. Shown are actives, neighbours in structure and some others; about 2.3% of the full set was active somewhere. Unless noted, calls follow the shape of the dose curve; as a rule, active = well fitted curve in the direction sought with a large enough effect; inconclusive = small, poorly fitted or top-dose-only effect, or another doubt; inactive = no such curve, though single readings can be large; an effect the other way counts as inactive or inconclusive.

COc1cccc(NC(=O)c2cccc3c(=O)c4c([nH]c23)CCCC4)c1	none (no result: FBPA coupling cs)
COC(=O)C1=C(C)N(c2ccc(Cl)cc2)/C(=C/c2ccc(O)cc2)C1=O	Tau fibril ThT inconclusive
CC1=NN(CCC#N)C(=O)/C1=C/c1ccc(N(C)C)cc1	Tau fibril ThT 25.1µM
CCOC(=O)c1c(N)sc(C(=O)OC)c1C	Tau fibril ThT inconclusive
Cc1ccc2cc(C#N)c(N3CCCN(C(=O)C4CCCO4)CC3)nc2c1 (stereo not drawn)	none
COC(=O)c1cccc(Cn2c(Cl)c(/C=N/Nc3ccccc3C)sc2=O)c1	Tau fluor cs inconclusive, Tau fibril ThT inconclusive
CCOC(=O)C1=C(C)N=c2s/c(=C/c3ccco3)c(=O)n2C1c1cccc(OC)c1 (stereo not drawn)	USP1-UAF1 inh inconclusive, Tau FP inhib inconclusive, Tau fibril ThT 14.1µM
CN(C)c1ccc2c(O)cc(=O)n(C)c2c1	FBPA coupling cs -37, Tau FP inhib 22µM, Tau fibril ThT 25µM
CC1CC1C(=O)OCC(=O)Nc1ccc(N=Nc2ccccc2)cc1 (stereo not drawn)	Tau fluor cs inconclusive, USP1-UAF1 inh inconclusive, Tau FP inhib inconclusive, Tau fibril ThT 7.94µM
Cc1nc2ccccc2n1/N=C/c1ccc([N+](=O)[O-])o1	none (no result: Tau fluor cs, FBPA coupling cs, Tau FP inhib, Tau fibril ThT)
O=C(O)c1cccc(Cn2c(Cl)c(/C=N/NC(=O)c3ccccc3)sc2=O)c1	none
COc1cccc(-c2nc(NCc3cccnc3)c3ccccc3n2)c1O	USP1-UAF1 inh inconclusive (no result: Tau fluor cs, Tau FP inhib, Tau fibril ThT)
CCOC(=O)N1CCc2c(sc3c2C(=O)NC(c2cc(OC)c(OC)c(OC)c2)N3)C1 (stereo not drawn)	Tau fibril ThT 15.8µM (no result: FBPA coupling cs)
COc1ccc(NS(=O)(=O)c2ccc3[nH]c4c(c3c2)CCCCCC4)cc1	Tau fluor cs 5.01µM[quencher] (no result: FBPA coupling cs)
CCn1cc(C(=O)NCCC(C)C)c(=O)c2cc(S(=O)(=O)N(C)C3CCCCC3)ccc21	none (no result: FBPA coupling cs)
COC(=O)c1ccc(COc2ccc(/C=N/Nc3cccc(C(=O)O)c3)cc2)cc1	Tau fluor cs inconclusive, Tau fibril ThT 15.8µM
N#CCCN1CCCc2cc(N=Nc3ccc(C(F)(F)F)cc3)ccc21	Tau fluor cs 8.91µM[quencher], USP1-UAF1 inh inconclusive, Tau FP inhib inconclusive, Tau fibril ThT 3.55µM
O=C(/C=C/c1ccccc1)c1ccc2c(c1)OCCCCO2	Tau fibril ThT inconclusive
CCN1C(=O)/C(=C\c2ccncc2)SC1=S	none
CCC1CN(C(=O)N2CCC(C(=O)NCc3cccc(F)c3)CC2)c2ccccc2O1 (stereo not drawn)	none (no result: Tau fluor cs, FBPA coupling cs, Tau FP inhib, Tau fibril ThT)
Cc1c(C(=O)O)cccc1-n1c(C)cc(/C=N/Nc2ccc([N+](=O)[O-])cn2)c1C	Tau fluor cs inconclusive, Tau fibril ThT 12.6µM
NS(=O)(=O)c1ccc(N/C=C\C(=O)c2ccc(F)cc2)cc1	none
COc1ccc(N=Nc2c(C)[nH][nH]c2=O)cc1	Tau fibril ThT 8.91µM
O=C(NCCC1=CCCCC1)C1CCN(C(=O)N2CCOc3ccccc32)CC1	Tau fluor cs 2.82µM[quencher], Tau FP inhib inconclusive (no result: FBPA coupling cs)
CC1(C)C(C(=O)OCC(Cl)(Cl)Cl)N2C(=O)C(NC(=O)Cc3ccccc3)C2S1=O (stereo not drawn)	none (no result: Tau fluor cs, Tau FP inhib, Tau fibril ThT)
COc1ccccc1CNS(=O)(=O)c1ccc2[nH]c3c(c2c1)CCCCC3	Tau fluor cs 15.8µM[quencher], Tau FP inhib inconclusive (no result: FBPA coupling cs)
CC(C)C(NS(=O)(=O)c1ccc2c(c1)oc(=O)n2C)C(=O)NCCc1ccccc1 (stereo not drawn)	none (no result: FBPA coupling cs)
O=C1C(Cl)=C(NCCCO)C(=O)c2ccccc21	USP1-UAF1 inh inconclusive, FBPA coupling cs -38.0, Tau fibril ThT inconclusive
O=C1C2=C(Nc3ccccc3SC2c2ccc(C(F)(F)F)cc2)c2ccccc21 (stereo not drawn)	Tau fluor cs 2.8µM[quencher], Tau FP inhib 10µM, Tau fibril ThT inconclusive (no result: FBPA coupling cs)
CC1=NN(c2cccc(C(=O)O)c2)C(=O)/C1=C\C=C\c1ccco1	Tau fluor cs inconclusive, USP1-UAF1 inh inconclusive, Tau FP inhib inconclusive, Tau fibril ThT 14.1µM
O=C1N/C(=N\S(=O)(=O)Cc2ccccc2)S/C1=C/c1cc([N+](=O)[O-])ccc1O	Tau fluor cs inconclusive, USP1-UAF1 inh inconclusive, Tau fibril ThT 5µM
Cc1ccc(C2=NOC(=O)/C2=C\C=C\c2ccccc2)cc1	Tau fluor cs inconclusive, Tau FP inhib 14.1µM, Tau fibril ThT 12.6µM
CCCNC(=O)C(Cc1ccc(F)cc1)NC(=O)c1ccc(C#N)cc1 (stereo not drawn)	none (no result: Tau fluor cs, FBPA coupling cs, Tau FP inhib, Tau fibril ThT)
CCCCn1c(N)c(-c2nc3ccccc3s2)c2c([N+](=O)[O-])nn(C)c(=O)c21	Tau fluor cs inconclusive, Tau fibril ThT 14µM
c1ccc(Nc2cccc(Nc3ccccc3)c2)cc1	Tau fluor cs 11µM[quencher], Tau fibril ThT inconclusive
Cc1cc2c(c(=O)o1)C(c1ccc([N+](=O)[O-])o1)C(C#N)=C(N)O2 (stereo not drawn)	Tau FP inhib inconclusive, Tau fibril ThT 14.1µM
O=[N+]([O-])c1ccc(N=Nc2c(Cl)cc(O)cc2Cl)cc1	Tau fluor cs 8.9µM[quencher], Tau FP inhib 32µM (no result: Tau fibril ThT)
COc1ccc(/C=N/NC(=O)c2cccc([N+](=O)[O-])c2)cc1OC(=O)c1ccc(C)cc1	Tau fluor cs inconclusive
CCOC(=O)c1ccc(NC(=O)CC2C(=O)N(c3cccc(OC)c3)C(=O)N2Cc2ccc(OC)cc2)cc1 (stereo not drawn)	Tau fluor cs inconclusive, USP1-UAF1 inh inconclusive, Tau FP inhib inconclusive (no result: FBPA coupling cs)
Cc1ccc(S(=O)(=O)Nc2ccc(N=Nc3ccc(O)cc3)cc2)cc1	Tau fluor cs 18µM[quencher], Tau FP inhib inconclusive, Tau fibril ThT 14µM
